# From PubChem BioAssay (NCATS)
# Values without a mark were called inactive. The rule behind the calls is not given here.
# Tested on: HIV-1 nucleocapsid protein NCp7 (binding to TG oligonucleotide)
# Assay: HIV Nucleocapsid (AID 346);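 note: potency is for inhibitors that block NC binding and lower polarization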
# Conditions: HIV-1 NC / fluorescein-TGTGTGTG probe, fluorescence polarization
# Description: NCGC Assay Overview: HIV-1 nucleocapsid protein (HIV-1 NC) is a small (6.5 kDa) basic zinc-finger protein which participates in packaging of viral genomic RNA. The spacing and metal-chelating residues (3 Cys, 1 His) of the Cys-X2-Cys-X4-His-X4-Cys Zn fingers are conserved among all known retroviruses (J. Med. Chem. 1998, 41, 1371-1381). HIV-1 NC was assayed for its binding to the consensus sequence single-stranded 5'-TGTGTGTG. […] High salt was included to increase the stringency of binding and inhibitor screen. Reducing agents and zinc were present to stabilize the nucleocapsid zinc-finger protein.
# NCGC Assay Protocol Summary: Buffer. Hepes pH 7.5, 250mM NaCl, 1uM ZnCl2. 0.004% polyethylene glycol 20000. TCEP (100 uM) and 2-Mercaptoethanol (5 mM), added fresh the day of the experiment. Reagents/Controls. 10 nM TG4xF only in columns 3 and 4 as negative control. 10 nM TG4xF/100 nM HIV-1 NC in columns 1, 2, 5-48. Titration of control compound NSC-13778 (from 20 mM, then 1:2) pin-transferred to column 2. Assay Steps. Two uL of reagents were dispensed to 1536-well Kalypsys black plates. The plates were centrifuged for 1 min at 1000 rpm. Compounds and controls (20 nL) were transferred via Kalypsys PinTool. The plates were incubated for 1 hr at room temperature, and then read on ViewLux (Perkin-Elmer). High-throughput CCD imager using fluorescein polarization filter set and 45 seconds exposure time.
# Potency is the fitted concentration of half-maximal effect.
row,SMILES,Potency
1,COc1ccc(C(=O)N2CCC[C@@]3(CCN(c4ncccn4)C3)C2)cc1,> 20 µM
2,COc1ccc(-n2c(=O)c(-c3ccc(F)cc3)nc3cnc(OC)nc32)cc1,> 20 µM
3,COc1ccccc1CN1CC[C@@]2(CCCN(C(=O)c3cccc(F)c3)C2)C1,> 20 µM
4,Cc1noc(C)c1-c1ccc2ncnc(Nc3ccccc3)c2c1,> 20 µM
5,O=C(c1ccncc1)N1CCC[C@@]2(CCN(c3cccc(-c4ccccc4)c3)C2)C1,> 20 µM
6,CCNc1ncc2nc(CCc3ccccc3)c(=O)n(CCOC)c2n1,> 20 µM
7,O=C(c1cccc(F)c1)N1CCC2(CC1)CN(Cc1ccccc1)C2,> 20 µM
8,COc1ccccc1CN1CCC2(CC1)CCN(C(=O)c1cccn1C)CC2,> 20 µM
9,COc1ncc2nc(-c3ccc(F)cc3)c(=O)n(Cc3cccs3)c2n1,> 20 µM
10,O=c1cnc2cnc(N3CCOCC3)nc2n1C[C@H]1CCCO1,> 20 µM
11,COc1ccc(CNc2cc(-c3cccc(C#N)c3)ncn2)c(OC)c1,> 20 µM
12,Cc1noc(C)c1-c1ccc2ncnc(NCCN3CCOCC3)c2c1,> 20 µM
13,N#Cc1cccc(-c2ccc3ncnc(NC4CCNCC4)c3c2)c1,> 20 µM
14,Cc1nc2cnc(Oc3ccccc3)nc2n(C2CC2)c1=O,> 20 µM
15,COCCn1c(=O)c(-c2cc(F)cc(F)c2)nc2cnc(Oc3ccccc3)nc21,> 20 µM
16,O=c1c(-c2ccccc2)nc2cnc(Oc3ccccc3)nc2n1C[C@H]1CCCO1,> 20 µM
17,COc1ccc2[nH]cc(CCNc3cc(-c4ccccc4C(F)(F)F)ncn3)c2c1,> 20 µM
18,COCC(=O)N1CCC2(CC1)CCN(c1ccccc1)CC2,> 20 µM
19,CN(C)c1ccnc(-c2ccccc2C(F)(F)F)n1,> 20 µM
20,O=c1c(-c2cccs2)nc2cnc(Oc3ccccc3)nc2n1Cc1cccs1,> 20 µM

row,SMILES,Potency
1,COc1cccc(-c2nccc(NCc3cnc(C)cn3)n2)c1,> 20 µM
2,COC(=O)N1CCC2(CC1)CN(c1ccncc1)C2,> 20 µM
3,Cc1ccccc1-c1nc(NCc2cccnc2)c2ccccc2n1,> 20 µM
4,COc1ccccc1CNc1ncncc1-c1cccnc1,> 20 µM
5,Cn1cccc1C(=O)N1CCC2(CC1)CCN(c1ccccc1)CC2,> 20 µM
6,Cc1noc(C)c1-c1nccc(N2CCN(C)CC2)n1,> 20 µM
7,CS(=O)(=O)N1CCC2(CCN(Cc3nccs3)CC2)CC1,> 20 µM
8,COc1ccc(NC(=O)N2CCC3(CC2)CCN(C(=O)c2csnn2)CC3)cc1,> 20 µM
9,Cc1nc2cncnc2n(Cc2ccc(F)cc2)c1=O,> 20 µM
10,CN(C)c1ncc2ncc(=O)n(CCc3ccccc3)c2n1,> 20 µM
11,COc1ccc(Oc2ncc3nc(-c4ccc(OC)cc4)c(=O)n(Cc4cccs4)c3n2)cc1,> 20 µM
12,O=S(=O)(c1ccccc1)N1CCC2(CCCN(Cc3ccncc3)C2)CC1,> 20 µM
13,CN1CCN(c2ncc3nc(-c4cccs4)c(=O)n(CCC#N)c3n2)CC1,15.3 µM
14,CN(C)C(=O)c1ccc(-c2ccc3ncnc(NCc4cccnc4)c3c2)cc1,> 20 µM
15,COc1ncc2nc(-c3ccccc3)c(=O)n(C)c2n1,> 20 µM
16,CN1CCN(c2ncc3nc(-c4cccs4)c(=O)n(-c4ccccc4)c3n2)CC1,16.7 µM
17,N#Cc1cccc(-c2nccc(NCc3cccs3)n2)c1,> 20 µM
18,COc1ccc2[nH]cc(CCNc3ncnc4ccc(-c5ccccc5OC)cc34)c2c1,> 20 µM
19,O=c1c(-c2cc(F)cc(F)c2)nc2cnc(N3CCNCC3)nc2n1-c1ccccc1,> 20 µM
20,COC(=O)N1CCC[C@@]2(CCN(Cc3nccs3)C2)C1,> 20 µM
